Assay results reported in paper PMC5540273 (PLoS ONE, 2017).

Tests used:
Settings in all cases: concentration: 1 μM, replicates: in singlicate; n = 1
[1] = test system: DAPK2
[2] = test system: DAPK3
[3] = test system: T1, DCAMKL1
T1 construct: gene DCLK1

[4] = test system: T2, DCAMKL2
T2 construct: gene DCLK2

[5] = test system: T3, DCAMKL3
T3 construct: gene DCLK3

[6] = test system: DDR1
[7] = test system: DDR2
[8] = test system: T4, DLK
T4 construct: gene MAP3K12

[9] = test system: T5, DMPK2
T5 construct: gene CDC42BPG

[10] = test system: DMPK
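Further: KINOMEscan kinase panel screen.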

Structure (SMILES)	%Inh [1] [%]	%Inh [2] [%]	%Inh [3] [%]	%Inh [4] [%]	%Inh [5] [%]	%Inh [6] [%]	%Inh [7] [%]	%Inh [8] [%]	%Inh [9] [%]	%Inh [10] [%]
Cn1ccc2ncnc(Oc3cccc(C(=O)Nc4ccccc4)c3)c21	24	0	28	0	0	0	9	0	0	11
Cc1cc(NCC(c2ccccc2)c2ccccc2)nc(NCc2ccc(C(F)(F)F)cc2)n1 [GW497681]	0	0	0	11	0	0	20	39	1	0
COc1cccc(-c2cc(-c3c[nH]nc3-c3ccccn3)ccn2)c1 [GW680338]	22	23	13	0	0	3	37	28	6	0
CN1C(=O)C(Nc2ccc(Cl)c(C(=O)O)c2)=C(c2ccc(Cl)cc2)C1=O [SB-404290]	9	14	0	6	10	0	0	0	0	0
COc1ccc(CNC(=O)NC2CCN(c3ccnc(Nc4cc(OC)c(OC)c(OC)c4)n3)C2)cc1 (stereo not drawn) [GSK1379748]	0	10	5	0	0	1	45	100	2	0
O=C(Nc1ccccc1)Nc1cccc(Oc2ccc3nccn3n2)c1	0	0	0	0	69	97.8	1	0	0	4
CN(C)CCN(C)C(=O)c1cc(-c2ccncc2)c(-c2ccc(Cl)c(O)c2)o1.Cl.Cl [SB-710397]	0	33	56	9	0	34	38	34	47	0
Cl.Oc1ccc(-c2nc(-c3ccccc3)[nH]c2-c2ccncc2)cc1 [SB-428218]	0	31	6	15	7	9	59	58	0	0
CC1=C(C(=O)Nc2cc3cn[nH]c3cc2F)C(c2ccc(C(F)(F)F)cc2)CC(=O)N1 (stereo not drawn) [GSK429286]	0	24	4	7	39	3	0	0	0	0
Cc1ccc(-c2cc(-c3c[nH]nc3-c3ccccn3)ccn2)cc1 [GW684088]	9	25	21	24	0	13	47	45	5	0
COc1cc(Nc2nccc(N3CCC(NC(=O)Nc4cc(C)ccc4C)C3)n2)cc(OC)c1OC (stereo not drawn) [GSK1379762]	0	7	0	12	0	43	10	30	22	0
COc1cccc(NC(=O)NC2CCN(c3ccnc(Nc4ccc(F)cc4)n3)C2)c1 (stereo not drawn) [GSK1379721]	0	2	11	2	0	17	38	0	13	0
CCCc1ccc(S(=O)(=O)NC2CCN(c3ccnc(Nc4ccc(F)cc4)n3)C2)cc1 (stereo not drawn) [GSK1379715]	0	7	10	0	0	0	7	0	0	0
CC(C)(C)c1ccc(C(=O)Nc2cn3cc(-c4cccnc4)ccc3n2)cc1	13	8	45	12	25	24	0	0	17	5
CC(=O)Nc1nc2cnc(Nc3cc(NC(=O)c4cccc(CCC#N)c4)ccc3C)nc2s1	6	8	12	13	12	100	86	0	3	12
O=c1cc(N2CCOCC2)nc2n(Cc3cccc(Cl)c3Cl)ccn12 [GSK2286295]	7	15	5	0	20	0	0	0	0	3
Cc1ccccc1-n1cnc2c(N)ncnc21 [SKF-97510]	10	12	0	0	0	11	0	0	0	0
CS(=O)(=O)c1ccc(-c2nc3n(c2-c2ccncc2)CCC3)cc1 [SKF-105942]	0	22	21	13	20	0	7	0	0	0
